Laboratory results taken from PubChem BioAssay (Tox21).
Records with an inconclusive call do not appear. The source made the active and inactive calls. Calls come from the whole dose curve; as a rule, active = well fitted activation curve with a large enough effect in the signal ratio in the repeat runs, with a control signal flat (not every such curve was filed as active); inconclusive = weak or mixed curves, or effect the other way; inactive = no such curve, though single readings can be large or run the other way; the % refers to the signal ratio.

The molecules below were run against Androgen receptor (Homo sapiens) (UniProt P10275) (assay: qHTS assay to identify small molecule agonists of the androgen receptor (AR) signaling pathway (AID 743036)). Conditions: HEK293 AR-UAS-bla GripTite, beta-lactamase FRET ratio, 16 h; series mostly up to 62.4 µM.
Androgen receptor (Homo sapiens), sequence (P10275 whole entry, looked up): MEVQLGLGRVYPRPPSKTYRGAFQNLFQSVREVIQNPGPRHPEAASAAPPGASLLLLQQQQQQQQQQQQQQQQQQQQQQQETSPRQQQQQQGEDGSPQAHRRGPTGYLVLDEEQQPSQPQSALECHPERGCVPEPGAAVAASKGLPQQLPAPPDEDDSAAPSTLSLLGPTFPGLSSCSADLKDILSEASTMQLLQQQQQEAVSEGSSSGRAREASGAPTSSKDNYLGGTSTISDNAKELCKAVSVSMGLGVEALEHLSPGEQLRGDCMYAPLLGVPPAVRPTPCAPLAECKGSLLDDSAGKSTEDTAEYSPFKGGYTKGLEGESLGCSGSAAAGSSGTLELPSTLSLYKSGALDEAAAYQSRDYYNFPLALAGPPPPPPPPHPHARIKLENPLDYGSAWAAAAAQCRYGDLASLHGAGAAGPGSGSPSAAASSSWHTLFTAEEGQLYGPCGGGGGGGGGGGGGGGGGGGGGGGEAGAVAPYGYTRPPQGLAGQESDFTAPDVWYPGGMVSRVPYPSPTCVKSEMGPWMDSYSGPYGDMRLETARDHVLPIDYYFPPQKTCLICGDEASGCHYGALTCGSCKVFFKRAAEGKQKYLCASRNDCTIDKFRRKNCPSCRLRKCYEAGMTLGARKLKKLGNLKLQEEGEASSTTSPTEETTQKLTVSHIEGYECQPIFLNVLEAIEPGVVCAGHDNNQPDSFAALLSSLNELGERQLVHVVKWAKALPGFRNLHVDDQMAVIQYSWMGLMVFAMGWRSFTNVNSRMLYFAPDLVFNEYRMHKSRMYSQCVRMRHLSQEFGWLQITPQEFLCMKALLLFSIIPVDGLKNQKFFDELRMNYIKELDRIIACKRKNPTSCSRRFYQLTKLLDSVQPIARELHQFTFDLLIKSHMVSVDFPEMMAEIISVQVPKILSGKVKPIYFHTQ
Excerpt: U.S. Tox21 Program National Center for Advancing Translational Sciences [NCATS] NIH Chemical Genomics Center [NCGC] U.S. Environmental Protection Agency [EPA] National Institutes of Environmental Health Sciences [NIEHS] National Toxicology Program [NTP] U.S. Food and Drug Administration [FDA] Tox21 Assay Overview: Androgen receptor (AR), a nuclear hormone receptor, plays a critical role in AR-dependent prostate cancer and other androgen related diseases. Endocrine disrupting chemicals (EDCs) and their interactions with steroid hormone receptors like AR may cause disruption of normal endocrine function as well as interfere with metabolic homeostasis, reproduction, developmental and behavioral functions. To identify the compounds that activate AR signaling, GeneBLAzer AR-UAS-bla-GripTite cell line (Invitrogen, Carlsbad, CA, USA) containing a beta-lactamase reporter gene under the control of an Upstream Activator Sequence (UAS) stably integrated into HEK293 cells was used to screen the Tox21 10K compound library.
Tox21 Assay Protocol Summary: AR-bla cells were dispensed at 2,000 cells/6 uL/well of assay medium into black wall/clear-bottom 1536-well plates using a Multidrop Combi (ThermoFisher Scientific, Waltham, MA) dispenser. After the assay plates were incubated at 37C and 5% CO2 for 4 h, 23 nL of compounds dissolved in DMSO, positive controls or DMSO only was transferred to the assay plate by a Pintool station (Kalypsys, San Diego, CA). The plates were incubated at 37C and 5% CO2 for 16 h. Then 1 uL of LiveBLAzerTM B/G FRET substrate was added using a Bioraptr Flying Reagent Dispenser (FRD) workstation (Beckman Coulter, Indianapolis, IN, USA). The plates were incubated at room temperature for 2 h, and fluorescence intensity was measured by an Envision plate reader (PerkinElmer, Shelton, CT).
CC/C=C\CC1=C(C)CCC1=O was tested, and the outcome was “inactive”.
With COc1ccc2c(c1)C(=O)N(CCc1ccc(S(=O)(=O)NC(=O)NC3CCCCC3)cc1)C(=O)C2(C)C the outcome was “inactive”.
Nc1ccc(S(=O)(=O)Nc2ccc(Cl)nn2)cc1 was tested, and the outcome was “inactive”.
With C#CC(C)N(C)C(=O)Nc1ccc(Cl)cc1 (stereo not given) the outcome was “inactive”.
Oc1cn2c(n1)Nc1ccc(Cl)c(Cl)c1C2 was tested, and the outcome was “inactive”.
In the case of O=C(OCc1ccccc1)C(=O)OCc1ccccc1, the outcome is reported as “inactive”.
O=C(O)CCSSCCC(=O)O was tested, and the outcome was “inactive”.
In the case of OCCN(CCO)c1cccc(Cl)c1, the outcome is reported as “inactive”.
For CC(C)=O, the outcome was “inactive”.
For NC(CO)C(=O)NNCc1ccc(O)c(O)c1O (stereo not given), the outcome was “inactive”.
For CC(=O)OC(C)OC(=O)C(C)c1ccc(-c2ccccc2)c(F)c1 (stereo not given), the outcome was “inactive”.
Cc1cc(C(C)(C)C)c(O)c(C)c1CC1=NCCN1 was tested, and the outcome was “inactive”.
CCCOC(=O)C(C)O (stereo not given) was tested, and the outcome was “inactive”.
With COc1nccnc1NS(=O)(=O)c1ccc(N)cc1 the outcome was “inactive”.
C=C(C)C1CCC(C)(O)CC1 (stereo not given) was tested, and the outcome was “inactive”.
CCCCCCCCCC(C)=O was tested, and the outcome was “inactive”.
With Nc1ccc2cc(S(=O)(=O)O)cc(O)c2c1 the outcome was “inactive”.
N#Cc1ccc(C(=O)O)cc1 was tested, and the outcome was “inactive”.
CC(CC=O)CCCC(C)(C)O (stereo not given) was tested, and the outcome was “inactive”.
In the case of O=C(NCCc1c[nH]c2ccccc12)c1cccnc1, the outcome is reported as “inactive”.
In the case of O=C1c2ccccc2C(=O)N1CCl, the outcome is reported as “inactive”.
With Cc1cc(Cl)c(C)cc1Cl the outcome was “inactive”.
For CC(CO)c1ccccc1 (stereo not given), the outcome was “inactive”.
In the case of O=C(Nc1ccc(Cl)c(Cl)c1)C1CC1, the outcome is reported as “inactive”.
In the case of OCCC(F)(F)C(F)(F)C(F)(F)C(F)(F)C(F)(F)C(F)(F)C(F)(F)C(F)(F)F, the outcome is reported as “inactive”.
In the case of O=C(O)C(=O)Cc1ccccc1, the outcome is reported as “inactive”.
For CC(C)NCC(O)COc1ccc(COCCOC(C)C)cc1 (stereo not given), the outcome was “inactive”.
CCOC(=O)c1ncn2c1CN(C)C(=O)c1cc(F)ccc1-2 was tested, and the outcome was “inactive”.
With COc1ccc(OC)c(Cl)c1 the outcome was “inactive”.
With CC(C)NCC(O)COc1cccc2[nH]ccc12 (stereo not given) the outcome was “inactive”.
CCN(C)C(=O)Oc1cccc([C@H](C)N(C)C)c1 was tested, and the outcome was “inactive”.
With O=C(CCN1CCN(CCO)CC1)N1c2ccccc2Sc2ccc(C(F)(F)F)cc21 the outcome was “inactive”.
For CNC(=O)[C@H]1O[C@@H](n2cnc3c(NCc4cc(Cl)ccc4OCc4cc(C)no4)ncnc32)[C@H](O)[C@@H]1N, the outcome was “inactive”.
For CC(S)C(=O)NCC(=O)O (stereo not given), the outcome was “inactive”.
COc1cc(NS(=O)(=O)c2ccc(N)cc2)nc(OC)n1 was tested, and the outcome was “inactive”.
With C=COCCOCCOCCOC=C the outcome was “inactive”.
For COCCOCCOCCOCCO, the outcome was “inactive”.
CC(C)c1ccc2cc(C(C)C)ccc2c1 was tested, and the outcome was “inactive”.
In the case of C=C(C)C(=O)OCCN(CC)CC, the outcome is reported as “inactive”.
With CCCC/C=C/C=C\C=O the outcome was “inactive”.
